Compound activity from PubChem BioAssay.
FMDV antiviral – High Throughput Screening for Foot and Mouth Disease Virus Antivirals. 410,000 compounds, 1.2% hits. FMDV antiviral cell-based qHTS. Potency, µM (titrated, usually from 57.9 µM), without a hit: top-dose activity change, negative = inhibition, most hits filed as inhibitors; calls by dose curve; tested in HEK293T cells; also: read-out not given here; potency is read from the fitted curve at half-maximal effect; nearly all actives have a fitted effect of over 45% in size
HCMV inh – qHTS Assay for inhibitors of the human cytomegalovirus (HCMV). HFF cells, HCMV-luciferase reporter, 72 h; active compounds read low. 410,000 compounds, 4.5% hits. activity change, negative = inhibition, % at 57.5 µM; in the data active = activity change below about -60%; inconclusive = no clear call, values can overlap the other calls; inactive = above about -39%
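HFF cells seeded 16 h at 37C, treated with compounds, infected with luciferase-reporter HCMV at MOI 1 PFU/cell; luciferase read at 72 h post infection, normalized to buffer-only and Salinomycin controls.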
VACV Venus inh – qHTS for Stage-Specific Inhibitors of Vaccinia Orthopoxvirus: Venus Reporter Primary qHTS; Vaccinia virus Venus reporter expression, fluorescence; Potency, µM (doses to about 36.5 µM), for the others: at the highest dose activity change, negative = inhibition, actives largely listed as inhibitors; 330,000 compounds, 0.46% hits; calls by dose curve; tested in A549 cells; also: potency is read from the fitted curve at half-maximal effect; nearly all actives have a fitted effect of over 30% in size
Vaccinia mCherry – qHTS for Stage-Specific Inhibitors of Vaccinia Orthopoxvirus: mCherry Reporter Primary qHTS. Vaccinia virus mCherry reporter infection, fluorescence. Potency, µM (top dose mostly 36.5 µM), for the others: at the top dose activity change, negative = inhibition, hits mostly inhibitors. 310,000 compounds, 0.63% hits. AID 720579, 2013; calls by dose curve; tested in A549 cells; also: potency is read from the fitted curve at half-maximal effect; nearly all actives have a fitted effect of over 35% in size
HCV inh – qHTS Assay for Inhibitors of Hepatitis C Virus (HCV); Huh7.5.1 HCVcc-Cre infection, luciferase reporter, 44 h; Potency, µM (series often up to 41.8 µM), for the others: at the top dose activity change, negative = inhibition, hits mostly inhibitors; 340,000 compounds, 3.4% hits; AID 651820, 2012; active = well fitted inhibition curve with a large enough effect; inconclusive = small, poorly fitted or top-dose-only effect, or another doubt; inactive = no such curve, though single readings can be large or run the other way; also: potency is read from the fitted curve at half-maximal effect
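1,000 cells/well; 4 h culture; + compound; + HCVcc-Cre (~0.5 moi); 44 h; luciferase substrate, RT 15 min; read 15 sec.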
* hit, by the source's call; i = inactive; ? = inconclusive; . = not tested or not shown; + = active, no number; ! = repeats disagree; [ ] = remark or other dose. In the library only some 7.3% were active in any assay of this set; here they are far more common. % is scaled to controls: 0 for no effect and ±100 for the full control effect.

SMILES	FMDV antiviral	HCMV inh	VACV Venus inh	Vaccinia mCherry	HCV inh
CSc1nc2nc(C)c(CCC(=O)OCC(=O)Nc3ccc(F)cc3)c(C)n2n1	-19.7%	-3.1	-10.3%	-7.1%	12.6%
CCN1CCN(c2ncnc3ccc(Br)cc23)CC1	-29.5%	-66.6*	-8.4%	-0.5%	-9.1%
CCc1ccccc1NC(=S)N1CCN(c2cccc(OC)c2)CC1	-13.7%	-17.0	?	-13.6%	-7.8%
C=CCOc1ccc(C(c2c(C(=O)O)[nH]c3ccccc23)c2c(C(=O)O)[nH]c3ccccc23)cc1	9.1%	48.7	1.6%	-0.1%	11.9%
COc1ccc(Nc2nc(N)nc(CSc3nc4ccccc4s3)n2)cc1	?	-21.0	-19.8%	?	.
Nc1nc(N2CCCCC2)c(C=O)c(N2CCCCC2)n1	12.6%	12.8	-6.8%	-10.0%	11.4%
Clc1ccc(C(Cn2ccnc2)OCc2csc3c(Cl)cccc23)c(Cl)c1 (centres undefined)	-2.3%	9.7	-26.1%	-13.2%	12.6µM*
O=C1/C(=C/c2ccccc2Cl)N2CCC1CC2	-6.4%	-66.8*	3.6%	-12.6%	-18.7%
Cc1cc(C)c(NC(=O)Cn2c(=O)oc3cc(S(=O)(=O)N4CCCCCC4)ccc32)c(C)c1	-19.1%	-70.3*	-27.4%	-28.9%	.
CCc1ccccc1NC(=O)c1ccc2c(c1)N(Cc1cc(C)ccc1C)C(=O)c1ccccc1S2(=O)=O	-12.1%	11.9	-8.5%	-10.4%	.
CCS(=O)(=O)c1nc(S(=O)(=O)c2ccc(C)cc2)c(N2CCN(CCO)CC2)s1	-6.2%	-32.6	-4.8%[7.34 µM]	-3.2%[7.34 µM]	16.1%
Cn1c(=O)c([N+](=O)[O-])c(NCCCn2ccnc2)c2ccccc21	8.3%	1.0	-4.9%	i	11.5%
CN(Cc1ccccn1)C(=O)c1cc(COc2ccc(F)c(F)c2)on1	2.6%	-92.9*	-17.5%	-8.2%	.
COCCN(C(=O)c1cc(S(=O)(=O)N2CCCCC2)ccc1Cl)c1c(N)n(CC(C)C)c(=O)[nH]c1=O	-10.4%	-14.8	-2.2%	i	15.6%
CCOc1ccc(Nc2nc(N)nc(CCl)n2)cc1	13.4%	-96.5*	?	?	0.562µM*
Clc1ccc(CCC(Cn2ccnc2)Sc2c(Cl)cccc2Cl)cc1 (centres undefined)	?	29.5	-21.7%	-7.1%	?
CCN(CC)c1ncnc2c1ncn2Cc1c(Cl)cccc1Cl	-16.8%	-2.5	-14.6%	-24.0%	12.6µM*
COc1ccccc1N(CC(=O)N/N=C(\C)c1ccc(F)cc1)S(=O)(=O)c1ccccc1	-9.1%	-101.3*	-12.1%	-3.7%	-0.4%
Fc1cccc(NC(=S)NCCc2ccccc2)c1	6.4%	-78.6*	-11.5%	-5.6%	-19.9%
COc1ccc(NC(=O)CSc2nnc(-c3cccc(O)c3)o2)cc1	15.2%	86.2	14.3%	?	0.8%
CCCNC(=O)C[C@@H]1C[C@H]2c3cc(NC(=O)c4ccc5c(c4)OCO5)ccc3O[C@H]2[C@@H](CO)O1	-10.8%	35.6	-18.2%	-9.8%	.
O=C(NCCc1ccc(F)cc1)c1cccc(NC(=O)c2ccccc2)c1	-2.2%	-8.5	.	.	22.4µM*
Cc1cc(C(=O)CSc2nnc(-c3cccs3)o2)c(C)n1-c1ccccc1	11.2µM*	-23.0	.	.	8.91µM*
Cc1ccc(Nc2nc(N)nc(CN3CCCCCC3)n2)c(C)c1	-15.9%	17.9	?	.	?
Cc1ccc(NS(=O)(=O)c2cc([N+](=O)[O-])ccc2NNC(=S)Nc2cc(C)ccc2C)c(C)c1	?	-102.8*	-22.8%	-14.3%	11.2µM*
SMILES	FMDV antiviral	HCMV inh	VACV Venus inh	Vaccinia mCherry	HCV inh
Cc1cc(C(=O)CSc2nnc(-c3ccco3)o2)c(C)n1-c1ccc2c(c1)OCCO2	?	-28.0	-17.8%	.	12.6µM*
CC1(c2nnnn2Cc2ccccc2)CCC(=O)N1CCCn1ccnc1 (centres undefined)	0.4%	-13.6	3.9%	24.0%	.
CC(C)(C)S(=O)N1Cc2ccc(CO)cc2[C@@H]1CCO (some centres undefined)	39.8µM*	-3.7	-13.6%	-14.0%	-3.5%[8.37 µM]
COc1ccc(NC(=S)NNc2ccc([N+](=O)[O-])cc2S(=O)(=O)Nc2ccc(C)cc2C)cc1	-13.4%	-65.8*	-29.6%	-22.6%	14.1µM*
COC(=O)C[C@H]1C=C[C@@H](NC(=O)Nc2c(C)noc2C)[C@@H](CO)O1	-16.5%	-6.4	-4.4%	-10.0%	.
COC1Cc2ccccc2N(C(N)=O)c2ccccc21 (centres undefined)	-2.4%	-34.8	-13.5%	i	0.0%
O=C(Nc1ccc(Cl)cc1)C1CCN(S(=O)(=O)c2ccc(Br)s2)CC1	?	-96.2*	-14.0%	-25.2%	.
COc1cc(Cn2c(=O)sc3ccccc32)ccc1OC(C)C	-20.1%	13.4	-16.1%	-19.1%	.
Cc1cc(C)cc(NC(=O)Cn2c(=O)oc3cc(S(=O)(=O)N4CCCC4)ccc32)c1	-21.9%	25.7	-15.9%	-3.6%	.
Cc1ccc(S(=O)(=O)C(CNC(=O)C(=O)NCCc2ccc(Cl)cc2)c2ccco2)cc1 (centres undefined)	-17.3%	-13.4	-24.1%	?	.
CC(C)N(Cc1nccn1C)C(=O)c1cc(COc2ccc3ncccc3c2)on1	-5.8%	-71.3*	-12.9%	?	?
COc1cccc(OCc2cc(C(=O)N(C)Cc3nc(C)cs3)no2)c1	72.1%	59.3	-8.5%	-24.5%	-2.2%
CCOc1ccc(Cn2c(=O)sc3ccccc32)cc1OC	-29.8%	?	.	.	10µM*
COc1ccc(CN(C)CC(O)COc2ccc(-c3ccccc3)cc2)cc1OC (centres undefined)	-14.2%	29.5	-26.2%	i	7.08µM*
O=[N+]([O-])c1ccc(S(=O)(=O)CC2CSc3nc4ccccc4n32)cc1 (centres undefined)	-14.0%	-78.8*	-16.7%	-14.8%	?
COc1cccc(CNC(=O)Cc2ccc(-n3c(=O)[nH]c4ccccc4c3=O)cc2)c1	1.8%	-96.8*	-19.6%	-25.5%	-6.2%
Cc1cccc(-c2ccc3c(c2)C2CC3CCN2Cc2ccc3c(c2)OCO3)c1 (centres undefined)	-22.2%	-9.9	3.7%	-25.7%	5.3%[8.37 µM]
O=S(=O)(NC1CCCCC1N1CCN(c2ccc(F)cc2)CC1)c1ccccc1 (centres undefined)	?	+	.	.	?
O=c1[nH]ccc2c([N+](=O)[O-])cccc12	10.9%	7.3	-5.8%	-7.6%	5.2%
CC(C)Cn1c([N+](=O)[O-])nc2c1c(=O)[nH]c(=O)n2C	28.2µM*	-103.2*	?	?	?
Cn1c(SSc2ccc(-c3cccnc3)n2C)ccc1-c1cccnc1	?	-36.7	?	12.6µM*	-16.9%
COc1ccc(CCC(=O)Nc2ccc(S(=O)(=O)N3CCOCC3)cc2)cc1	9.3%	53.1	-4.3%	-23.6%	-19.4%
